According to the supplement of paper PMC6992640:
Structures can show the parent of a compound that is named as a salt. ± gives the standard deviation of the averaged measurements.

What was measured:
Assay in all cases: cell viability (% of vehicle); higher = less cytotoxic
Details in all cases: 10 µM; 72 h
[1] = tested on: HCI01 (cells of a triple-negative basal-like breast cancer xenograft)
[2] = tested on: HCI03 (cells of an ER-positive luminal breast cancer xenograft)
[3] = tested on: HCI09 (cells of a triple-negative luminal androgen receptor type breast cancer xenograft)
[4] = tested on: HCI11 (cells of an ER-positive luminal breast cancer xenograft)
[5] = tested on: HCI13 (cells of an ER-positive luminal breast cancer xenograft)
[6] = tested on: HCI16 (cells of a triple-negative basal-like breast cancer xenograft)
[7] = tested on: UCD52 (cells of a triple-negative basal-like breast cancer xenograft)
[8] = tested on: WHIM2 (cells of a triple-negative basal-like breast cancer xenograft)
[9] = tested on: WHIM30 (cells of a triple-negative basal-like breast cancer xenograft)
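Further: PDX cells carrying CMV promoter-driven luciferase, viability read as total photon flux per second by IVIS imaging following D-luciferin, vehicle control 0.1% DMSO.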

SMILES	cell viability [1]	cell viability [2]	cell viability [3]	cell viability [4]	cell viability [5]	cell viability [6]	cell viability [7]	cell viability [8]	cell viability [9]
Cc1cnc(C(=O)O)c[n+]1[O-] [Acipimox]	76.1 ± 45	159	98.5 ± 17	78.9	90.4 ± 3.8	103	79.6 ± 5.9	108 ± 1.4	
CC1=C(C(=O)O)N2C(=O)C(NC(=O)C(N)c3ccccc3)C2SC1 (stereo unspecified) [Cephalexin]	135 ± 38	122	86.6 ± 21	101	76.3 ± 2.8	113	114.8 ± 0.94	118 ± 12	111 ± 5.6
COCCOC(=O)C1=C(C)NC(C)=C(C(=O)OC(C)C)C1c1cccc([N+](=O)[O-])c1 (stereo unspecified) [Nimodipine]	136 ± 0.51	107	128 ± 25	115	87.6 ± 5.7	121	114 ± 5.1	132 ± 7.9	157 ± 28
CC(C)(C)NCC(O)c1cc(O)cc(O)c1.CC(C)(C)NCC(O)c1cc(O)cc(O)c1.O=S(=O)(O)O (stereo unspecified) [Terbutaline Sulfate]	114.4 ± 0.83	110	98.9 ± 20	109	88.5 ± 2.1	127	79.6 ± 5.6	106 ± 18	123 ± 6
CCN(CC)C(=O)C1(c2ccccc2)CC1CN.Cl (stereo unspecified) [Milnacipran HCl]	68.6 ± 44	137	96.4 ± 9.2	98.1	127 ± 14	105	86.4 ± 1.7	93.8 ± 47	
CC(=O)SC1CC2=CC(=O)CCC2(C)C2CCC3(C)C(CCC34CCC(=O)O4)C12 (stereo unspecified) [Spironolactone]	109 ± 2.6	114	73.8 ± 9.1	110	75.9 ± 6.1	64.2	79.7 ± 14	88.8 ± 8.7	113 ± 10
CN(C)CCCN1c2ccccc2CCc2ccccc21.Cl [Imipramine (hydrochloride)]	104 ± 14	88.1	84.9 ± 5.2	60	95.1 ± 1.8	119	90.4 ± 7.2	82.5 ± 12	79.7 ± 8.5
Nc1ccn(C2OC(CO)C(O)C2O)c(=O)n1 (stereo unspecified) [Cytidine]	101 ± 36	131	98.9 ± 9.3	105	87.1 ± 7	122	92.5 ± 19	108 ± 18	146 ± 29
CCCCc1ncc(C=C(Cc2cccs2)C(=O)O)n1Cc1ccc(C(=O)O)cc1.CS(=O)(=O)O [Eprosartan Mesylate]	156 ± 27	129	106 ± 17	120	108 ± 12	134	124 ± 9.7	123 ± 9.3	198 ± 22
CC(C)C(N)C(=O)OCC(CO)OCn1cnc2c(=O)nc(N)[nH]c21.Cl (stereo unspecified) [Valganciclovir HCl]	96.1 ± 5.7	104	90 ± 24	90.6	55.1 ± 2	111	120 ± 38	111 ± 28	138 ± 13
OC[C@@H](O)[C@@H](O)[C@H](O)[C@@H](O)CO [D-Sorbitol]	96 ± 11	118	107 ± 21	91.5	109 ± 4.5	120	96.3 ± 8	103 ± 2.6	120 ± 21
Nc1nc(=O)c2c([nH]1)NCC(CNc1ccc(C(=O)NC(CCC(=O)[O-])C(=O)[O-])cc1)N2C=O.O.O.O.O.O.[Ca+2] (stereo unspecified) [Leucovorin Calcium]	104 ± 22	102	131 ± 55	83.9	108 ± 13	127	122 ± 2.5	67.9 ± 22	156 ± 29
CC1(C)SC2C(NC(=O)C(N)c3ccc(O)cc3)C(=O)N2C1C(=O)O (stereo unspecified) [Amoxicillin]	123 ± 28	112	103 ± 4.6	112	141 ± 17	120	84.9 ± 12	138 ± 44	102 ± 10
CCOC(=O)NC1CCC2C(C1)CC1C(=O)OC(C)C1C2C=Cc1ccc(-c2cccc(F)c2)cn1 (stereo unspecified) [Vorapaxar]	132 ± 37	121	90.5 ± 21	104	84.1 ± 22	108	76.4 ± 3.5	115 ± 27	72.6 ± 10
O=C(NCC1CN(c2ccc(N3CCOCC3=O)cc2)C(=O)O1)c1ccc(Cl)s1 (stereo unspecified) [Rivaroxaban]	114 ± 11	119	89.9 ± 3.4	105	130 ± 15	94.8	85.2 ± 13	109 ± 9	117 ± 15
CCCc1cc(C(N)=S)ccn1 [Protionamide]	90.1 ± 32	117	97.5 ± 3	89.2	117 ± 10	112	100.1 ± 0.95	84 ± 27	112 ± 7.7
CCCc1ncc(C[n+]2ccccc2C)c(N)n1.Cl.[Cl-] [Amprolium HCl]	129 ± 15	135	102 ± 4.4	104	128 ± 7	145	71.4 ± 27	110 ± 7.3	99.4 ± 13
CC(C)OC(=O)C(C)NP(=O)(OCC1OC(n2ccc(=O)[nH]c2=O)C(C)(F)C1O)Oc1ccccc1 (stereo unspecified)	85.3 ± 7.8	103	79.3 ± 11	79.5	82.5 ± 5.5	141	84.26 ± 0.3	104 ± 7	120 ± 5
COCCCOc1ccnc(C[S+]([O-])c2nc3ccccc3[nH]2)c1C (stereo unspecified) [Rabeprazole]	156 ± 40	159	116 ± 3.5	123	152 ± 1.6	161	128 ± 27	131 ± 15	138 ± 8.2
CN=C(NC#N)NCCSCc1nc[nH]c1C [Cimetidine]	136 ± 22	124	93.85 ± 0.84	101	102 ± 16	115	88.1 ± 5.3	87.8 ± 19	120 ± 4.4

SMILES	cell viability [1]	cell viability [2]	cell viability [3]	cell viability [4]	cell viability [5]	cell viability [6]	cell viability [7]	cell viability [8]	cell viability [9]
CCC(=C(CC)c1ccc(O)cc1)c1ccc(O)cc1 [Diethylstilbestrol]	59.1 ± 40	95.7	61.4 ± 39	75.5	41 ± 12	107	78.3 ± 8.4	116 ± 51	83.8 ± 11
Cl.NC12CC3CC(CC(C3)C1)C2 [Amantadine HCl]	136 ± 17	117	104 ± 1.4	98.7	120 ± 7.4	132	93.3 ± 2.1	107 ± 17	105 ± 1.4
COc1ccc(Cl)cc1C(=O)NCCc1ccc(S(=O)(=O)NC(=O)NC2CCCCC2)cc1 [Glibenclamide]	103 ± 13	151	93.7 ± 16	93.2	108.2 ± 0.86	110	119 ± 3.5	134.7 ± 0.95	
CN(C)C(=O)COC(=O)Cc1ccc(OC(=O)c2ccc(N=C(N)N)cc2)cc1.CS(=O)(=O)O [Camostat Mesilate]	105 ± 24	133	85.2 ± 6.6	70.7	109 ± 5.7	112	99.8 ± 6.7	108 ± 5.9	110 ± 5.2
C=C1C(CO)C(O)CC1n1cnc2c(=O)nc(N)[nH]c21.O (stereo unspecified) [Entecavir Hydrate]	110 ± 5.2	104	91.1 ± 4.7	99.5	82.7 ± 5.4	108	103 ± 13	81.3 ± 11	107 ± 9.8
COc1cc2c(cc1OC)CN(CCc1ccc(NC(=O)c3cccc4c(=O)c5cccc(OC)c5[nH]c34)cc1)CC2 [Elacridar]	111.7 ± 0.54	71.7	71.7 ± 33	101	113 ± 35	97.7	63.7 ± 5.6	48.2 ± 22	89.9 ± 0.9
c1coc(CNc2ncnc3nc[nH]c23)c1 [Kinetin]	109 ± 4.5	123	103 ± 12	100	120 ± 7.4	86.8	102 ± 20	93.7 ± 4	121 ± 4.5
Cl.O=C(Nc1ccccc1)OCC(CN1CCCCC1)OC(=O)Nc1ccccc1 (stereo unspecified) [Diperodon HCl]	99 ± 2.1	124	97.9 ± 2.3	119	162 ± 49	138	84.2 ± 13	94.3 ± 20	167 ± 16
CO[C@H]1/C=C/O[C@@]2(C)Oc3c(C)c(O)c4c(c3C2=O)C2=NC3(CCN(CC(C)C)CC3)NC2=C(NC(=O)/C(C)=C\C=C\[C@H](C)[C@H](O)[C@@H](C)[C@@H](O)[C@@H](C)[C@H](OC(C)=O)[C@@H]1C)C4=O [Rifabutin]	56.1 ± 34	116	57.3 ± 27	83.2	113 ± 16	121	81.2 ± 1.8	79.1 ± 27	143 ± 7.7
O=C(C=Cc1ccc(O)c(O)c1)OC1CC(O)(C(=O)O)CC(O)C1O (stereo unspecified) [Chlorogenic acid]	104 ± 3.3	153	119 ± 45	95.8	107 ± 6.4	116	113 ± 2.8	101 ± 14	77 ± 12
CS(=O)(=O)O.N#CC1(c2ccc(NC(=O)c3cccnc3NCc3ccncc3)cc2)CCCC1 [Apatinib]	140 ± 88	109	33.4 ± 8.3	65.4	65 ± 2	119	48.5 ± 6.5	85.3 ± 4.8	105 ± 19
CC(CN1c2ccccc2Sc2ccccc21)N(C)C (stereo unspecified) [Promethazine HCl]	106 ± 15	90	75.8 ± 5.4	92.9	96.1 ± 3.6	107	73.3 ± 6.1	85 ± 17	114 ± 7.7
O=c1[nH]cc(F)c(=O)[nH]1 [Fluorouracil (Adrucil)]	136 ± 18	112	75.1 ± 7.2	167	81.1 ± 6	151	139.3 ± 0.23	106 ± 20	
CCOC(=O)c1ccc(C#Cc2ccc3c(c2)C(C)(C)CCS3)nc1 [Tazarotene]	141 ± 48	108	127 ± 22	113	184 ± 8.9	97.9	104 ± 16	123 ± 1.6	188 ± 10
O=S(=O)([O-])CCS.[Na+] [Mesna]	112.4 ± 0.12	118	98.4 ± 6.8	103	141 ± 28	97.2	89.3 ± 3.8	100 ± 13	106 ± 6.6
NC(=O)c1cnccn1 [Pyrazinamide]	66.5 ± 42	126	90.8 ± 15	93.8	99.7 ± 1.4	98.9	85.8 ± 0.98	90.2 ± 30	
Cc1ccsc1C(=CCCN1CCC[C@@H](C(=O)O)C1)c1sccc1C [Tiagabine]	96.4 ± 12	81.9	105 ± 4.9	84.2	96.9 ± 1.7	115	89.1 ± 5.2	100 ± 22	96 ± 12
CNCC(O)c1cccc(O)c1.Cl (stereo unspecified) [Phenylephrine HCl]	110 ± 2.1	126	103 ± 22	105	78 ± 4.8	97.2	87.5 ± 4.1	86.1 ± 7.8	109 ± 7.6
CS(=O)(=O)O.CS(=O)(=O)O.N=C(N)c1ccc2cc(OC(=O)c3ccc(N=C(N)N)cc3)ccc2c1 [Nafamostat Mesylate(FUT-175)]	110 ± 13	82	43.9 ± 4.1	82.1	95.5 ± 20	98.4	106 ± 13	100 ± 34	105 ± 13
